Only some compounds are listed: those with a hit (about 4.8% of all), similar ones and a draw of the others.
Mdm2-MdmX inh: disrupts the human Mdm2-MdmX interaction | O15151+Q00987 | SaOS-2 split-luciferase Mdm2/MdmX complementation, luminescence | inhibition, % at 8 µM | hit rate 3% among 330,000 | AID 485346;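 active means inhibition of at least 50% at 8 µM in the primary screen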
Target sequence (O15151 whole entry, looked up): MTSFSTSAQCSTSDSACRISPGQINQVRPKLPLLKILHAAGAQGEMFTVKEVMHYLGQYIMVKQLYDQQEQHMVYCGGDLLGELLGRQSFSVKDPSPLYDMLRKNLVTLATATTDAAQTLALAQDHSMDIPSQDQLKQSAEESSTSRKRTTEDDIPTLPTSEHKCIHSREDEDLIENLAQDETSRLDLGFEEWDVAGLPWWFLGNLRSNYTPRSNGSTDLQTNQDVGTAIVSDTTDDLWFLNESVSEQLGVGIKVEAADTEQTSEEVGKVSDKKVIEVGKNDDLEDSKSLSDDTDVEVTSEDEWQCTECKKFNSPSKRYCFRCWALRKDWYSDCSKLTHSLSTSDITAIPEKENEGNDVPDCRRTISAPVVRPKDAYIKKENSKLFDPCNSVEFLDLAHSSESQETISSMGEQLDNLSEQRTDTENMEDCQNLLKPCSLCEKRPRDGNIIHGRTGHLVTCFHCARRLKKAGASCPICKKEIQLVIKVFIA
Target sequence (Q00987 whole entry, looked up): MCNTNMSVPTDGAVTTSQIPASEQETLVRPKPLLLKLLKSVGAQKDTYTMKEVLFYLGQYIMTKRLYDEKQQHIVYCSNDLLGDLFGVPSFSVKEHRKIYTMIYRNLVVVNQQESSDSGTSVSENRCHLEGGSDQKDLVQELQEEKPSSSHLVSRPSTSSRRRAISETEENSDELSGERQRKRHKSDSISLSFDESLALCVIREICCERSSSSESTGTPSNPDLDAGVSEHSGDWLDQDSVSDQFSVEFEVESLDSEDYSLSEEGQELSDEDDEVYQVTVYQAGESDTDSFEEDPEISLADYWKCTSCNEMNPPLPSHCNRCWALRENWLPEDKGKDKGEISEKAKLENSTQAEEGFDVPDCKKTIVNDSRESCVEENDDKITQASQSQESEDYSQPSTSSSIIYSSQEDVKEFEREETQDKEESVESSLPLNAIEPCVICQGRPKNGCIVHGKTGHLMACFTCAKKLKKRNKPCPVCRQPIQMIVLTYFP
CSC inhib: blocks cancer stem cells; cancer stem cell-like cells viability, luminescence; AID 2717; hit rate 1.1% among 300,000; inhibition, % at 7.5 µM; in the data active means inhibition above about 75%; tested in HMLE shEcad cells
Calb FLC: C. albicans growth modulation with fluconazole; C. albicans CaCi-2 (fluconazole-resistant clinical isolate) + fluconazole, Alamar Blue growth, 48 h; growth inhibition, % (test concentration not listed); hit rate 0.57% among 300,000; AID 1979;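 active means growth inhibition above about 58% in most replicates, limit read from the data, passing the limit was not always enough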;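 further: all wells also contain fluconazole at 8 µg/ml as a sub-toxic cotreatment; 0% = median of DMSO wells and 100% = median of geldanamycin control wells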
Beta apoptosis: blocks beta cell apoptosis | INS-1E cytokine-induced death, ATP luminescence, 48 h; percent of positive-control rescue, neutral wells zero | protection from apoptosis, % (concentration not given with the values) | hit rate 0.8% among 300,000 | AID 435005;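 active means Every replicate reaches about 75%, or at least half do and their mean reaches it too, limit read from the data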;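 further: 0% = cytokine-treated negative control wells and 100% = positive control rescue; higher means more ATP so stronger rescue from cytokine killing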
MPTP inh: blocks calcium-induced mitochondrial swelling; isolated mouse mitochondria, Ca2+ swelling absorbance, 30 min; inhibition, % at 10 µM; hit rate 1.4% among 360,000;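 active means inhibition of 50% or more, scaled per plate between neutral and stimulator controls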;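 further: 0% = DMSO wells given calcium and 100% = 1 mM EGTA wells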
Mdm2-MdmX conf: confirmation of human Mdm2/MdmX interaction inhibitors. hit rate 55% among 10,000. inhibition, % at 8 µM. Mdm2-MdmX binding, luminescent assay. AID 489028. shares compounds with Mdm2-MdmX inh; in the data active means inhibition above about 40%
FLuc counter: full-length luciferase inhibition in Mdm2/MdmX counter-screen | shares compounds with Mdm2-MdmX inh | AID 504607 | hit rate 77% among 6,200 | SaOS-2 full-length luciferase counterscreen, luminescence | inhibition, % at 8 µM;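 active means mean inhibition at 8 µM reaching about 37%, which flags the compound as non-specific, limit read from the data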;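 further: p53-null SaOS-2 cells with luciferase driven by a doxycycline-inducible promoter; compound on cells about two nights before reading with doxycycline added after day one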
The depositor's hits bear a star; ? = inconclusive; . = no result given.

SMILES	Mdm2-MdmX inh	CSC inhib	Calb FLC	Beta apoptosis	MPTP inh	Mdm2-MdmX conf	others
CCNC(=O)C1CCCN(C(=O)C(c2ccccc2)c2ccccc2)CC1 (stereo unspecified)	.	.	.	.	-2	.
OC[C@@H]1CN(C2CCCC2)C[C@H](n2cnc3c(NC4CC4)ncnc32)O1	.	.	.	.	0	.
Cc1ccc2oc(=O)c3cc(C(=O)NCCCN4CCN(C)CC4)sc3c2c1	30	10	1	6	8	.
O=C(COC(=O)c1ccccc1)NCCCCc1ccccc1	.	.	.	.	0	.
COc1ccc(NC(=O)c2oc3ccccc3c2NC(=O)COc2ccccc2OC)c(OC)c1	70*	7	30	9	0	-5
O=C(N/N=C/c1cc(Cl)ccc1O)c1ccccc1Br	54*	21	44	110*	11	58*	FLuc counter=44*
Oc1[nH]c2ccc(Br)cc2c1N=NC(=S)N1CCOCC1	96*	?	96*	108*	1	98*	FLuc counter=54*
CC1(C)Cc2c(c(N3CCOCC3)nc3sc4c(NCC5CCCO5)nnnc4c23)CS1 (stereo unspecified)	70*	3	0	-3	-1	52*	FLuc counter=69*
CSc1cc(-c2ccccc2)n(Cc2c(Cl)cccc2Cl)c(=O)c1C#N	66*	59	-6	2	0	51*	FLuc counter=69*
Cc1cc(NC(=O)CSc2nnc(-c3ccccc3)c(-c3ccccc3)n2)no1	53*	48	12	-6	2	56*	FLuc counter=47*
O=C(ONC1=NCCCCC1)c1c(F)cccc1F	65*	7	-6	-5	0	27
CC(=O)c1cccc(NC(=O)c2cccc3c(-c4cccnc4)coc23)c1	.	.	.	.	2	.
O=[N+]([O-])c1cccnc1N1CCN(Cc2ccc3c(c2)OCO3)CC1	-7	-5	-71	0	1	.
Cc1ccccc1C(=O)O/N=C(\N)Cc1cccs1	100*	-4	10	.	-1	92*	FLuc counter=115*
CCCCOc1ccccc1NC(=O)Cn1c(-c2nonc2N)nc2ccccc21	90*	61	-1	59	-1	20
COc1ccccc1NC(=O)c1sc2ncn(Cc3ccc(C)cc3)c(=O)c2c1C	55*	-8	-6	7	0	-7
C=CCN(c1ccccc1)S(=O)(=O)c1cccc(C(=O)NC2CCN(Cc3ccccc3)CC2)c1	60*	3	-13	12	6	39
CCOC(=O)Cn1c(S(=O)(=O)Cc2cccc(F)c2)nc(-c2ccccc2)c1-c1ccccc1	81*	29	3	31	-2	56*	FLuc counter=67*
COc1ccccc1N1C(=O)C=C(Sc2nc(C)cc(C)n2)C1=O	-5	13	-15	2	12	.
Nc1nc(-c2ccccc2)c(CCCOc2ccc(NC(=O)CBr)cc2)c(=O)[nH]1	.	.	.	.	0	.
COC(=O)c1ccc(C(=O)NC2CCCc3c2cnn3-c2cc(F)cc(F)c2)nc1 (stereo unspecified)	58*	-7	-5	2	1	50*	FLuc counter=57*
Cn1c(CC(=O)Nc2ccc(Cl)c(Cl)c2)n[nH]c1=S	6	7	-7	-1	0	.
Cc1ccc(N2CCN(C(=O)C(=O)c3cccc([N+](=O)[O-])c3)CC2)cc1	.	.	.	.	2	.
CCCCCCN(C(=O)CCCCCN1C(=O)NC(c2ccc([N+](=O)[O-])cc2)C(C(=O)OCc2ccccc2)=C1C)C(C(=O)NCCCC)c1ccc(OCC(=O)OC)c(C(=O)OC)c1 (stereo unspecified)	34	54	1	-1	.	.
CCOc1ccc(NC(=O)c2ccc(NC(=O)CSc3nc4ccccc4c(=O)[nH]3)cc2)cc1	56*	7	18	6	-1	14
Cc1cc(C)cc(OCCNC(=O)c2cc(S(=O)(=O)N3CCOCC3)ccc2F)c1	20	25	-1	2	0	.
Cc1ccc(S(=O)(=O)Nc2cc(C(C)C)c(O)cc2C)cc1	6	17	23	2	6	.
CC(C)=CCc1c(O)cc(O)c2c(=O)c3c(CC=C(C)C)c(O)ccc3oc12	94*	-5	-7	28	.	29
CN1CCN(C2Cc3ccc(F)cc3Sc3cc(F)c(Cl)cc32)CC1 (stereo unspecified)	65*	101*	42	.	-8	41*	FLuc counter=57*

Bioassay records: PubChem, several laboratories
